Reference: PubChem BioAssay (NCATS)
Inconclusive results are not listed. A call without a number means that no potency is given here. Calls of active or inactive are those of the source. Calls come from the whole dose curve; as a rule, active = well fitted activation curve with a large enough effect; inconclusive = small, poorly fitted or top-dose-only effect; inactive = no such curve, though single readings can be large or run the other way. Numbered stars: 1 amine (or outer) side, 2 acyl side, 3 side chain; on linkers, the order of the positions; unused ones are H or OH. Square brackets hold non-standard residues; d marks the D form. Peptide text beside a SMILES is read from it. X1 = CCCCCCCCCC(=O)[C@H](C(=O)[*:2])[C@@H]1CNC(=O)[C@@H](N[*:1])CS1
Potency is the fitted concentration of half-maximal effect.

Assay: Redox Reaction Profiling qHTS: Assay Interference Panel against the NCATS CANVASS Library (AID 1347401)
Settings: resazurin-DTT redox cycling, fluorescence, 15 min; series mostly up to 57.1 µM
From the text: Natural products and their derivatives continue to be wellsprings of nascent therapeutic potential. However, many laboratories have limited resources for biological evaluation, leaving their previously isolated or synthesized compounds largely or completely untested. To address this issue, the Canvass library of natural products was assembled (https://tripod.nih.gov/canvass), in collaboration with academic and industry researchers, for quantitative high-throughput screening (qHTS) across a diverse set of cell-based and biochemical assays. The pure (>85% purity by liquid chromatography/mass spectrometry [LC/MS]) Canvass library of 346 natural products were submitted by 45 academic laboratories and companies around the world. We collected pure natural products to circumvent deconvolution and structure elucidation due to time and resource limitations. The library was formatted into 1536-well plates and evaluated in 50 qHTS (in an 11-pnt concentration series) bioassays with broad scope of disease-relevant mechanisms. The resulting data set from 50 different assays was then systematically analyzed to identify overall trends and specific natural products with interesting biological activities. Reported herein are the results of each individual qHTS and their corresponding assay protocol. This profiling assay measures the resazurin-to-resorufin redox reaction in the presence of DTT and compound, and serves as a useful surrogate assay for measuring potential compound redox liability National Center for Advancing Translational Sciences (NCATS), Rockville, MD National Institute of Health (NIH), Bethesda, Maryland
Redox Profiling assay protocol: 1. In a black-solid bottom, medium binding, 1536-well plates (Greiner 789176), 4 uL of [1x] 5uM Resazurin + 200 uM DTT + buffer (50 mM HEPES pH 7.3 + 50 mM NaCl) was dispensed (into columns 1 - 48, rows 1 - 32) using a BioRAPTR FRD dispenser (Beckman Coulter). 2. 23 nL of compounds were pin transferred into the assay plates (columns 5 - 48) using the Kalypsis pin tool (Wako USA) equipped with a 1536-well pin heads. This yields a final concentration range of 0.002 - 127 uM. Control compound Chloranil (NCGC00091254-06) was also pinned (23 nL) into column 2, rows 1 - 32 (working concentration 10 mM, 1:2 dilution; 16 points titrations; n = 2). The final concentration range for the Chloranil was 0.002 to 57.2 uM. For 100% activation control, a single dose of 23 nL Chloranil (350 uM working concentration) was pinned to columns 3 and 4, rows 1-32 for a final concentration of 2 uM. 3. The assay plates were centrifuged for 15 seconds at 1000 rpm. 4. An initial fluorescence readout was obtained using the ViewLux plate reader (PerkinElmer) using a 525 nm excitation and a 598 nm emission filters. 5. The assay plates were incubated for 15 minutes in the dark. 6. After incubation, the final fluorescence readout was obtained using the ViewLux plate reader (PerkinElmer) using a 525 nm excitation and a 598 nm emission filters.
For `CC[C@@H]1C[C@@]2(CC)OC(=O)[C@@]3(CC)OC(=O)[C@@H]1[C@@H]23`, the Potency was “inactive”. For `C=C[C@@]1(C)CC[C@@H]([C@H](C)C(=O)/C=C/C(C)C)O1`, the Potency was “inactive”. For `C[C@@H]1O[C@@H](O[C@@H]2[C@@H](O)[C@H](O[C@@H]3[C@@H](O)[C@@H](O)C(O[C@H]4[C@H](OC(=O)[C@]56CCC(C)(C)C[C@H]5C5=CCC7[C@@]8(C)C[C@H](O)[C@H](O[C@@H]9C[C@H](CO)[C@@H](O)[C@H](O)[C@H]9O)[C@@](C)(CO)C8[C@H](O)C[C@@]7(C)[C@]5(C)CC6)OC[C@H](O)[C@@H]4O)O[C@H]3C)OC[C@H]2O)[C@H](O)[C@H](O)[C@H]1O` (stereo not given in full), the Potency was “inactive”. With `O=C(O)CC1OCc2c(O)cccc21` (stereo not given) the Potency was “inactive”. In the case of `O=C(O)Cc1c[nH]c2ccccc12`, the Potency is reported as “inactive”. In the case of `O=C(O)[C@@]12COC3(O)C1CCN1CC[C@H]3[C@@H]1c1c2[nH]c2ccccc12`, the Potency is reported as 21.5 µM (active). In the case of `C=C(C)C(=O)O[C@H]1C[C@H](C)[C@@H](OC(C)=O)CC[C@@]2(C)O[C@@H]2[C@H]2OC(=O)C(COC(C)=O)=C12`, the Potency is reported as “inactive”. In the case of `CC(=O)O[C@@H]1C=C2C(=O)OC[C@]2(O)[C@@]2(C)CCCC(C)(C)[C@H]12`, the Potency is reported as “inactive”. With `CCCCCCCCCCCCCCCC(=O)OC/C=C(\C)CCCC(C)CC(C)C(C)C` (stereo not given) the Potency was “inactive”. For `Oc1ccc(/C=C2/c3cc(O)cc(O)c3C(c3ccc(O)cc3)[C@H]2c2cc(O)cc(O)c2)cc1` (stereo not given in full), the Potency was “inactive”. For `CC1(C)CCC[C@]2(C)[C@@H]1CC[C@@]13C[C@@H](CC[C@H]12)C(C)(O)C3` (stereo not given in full), the Potency was “inactive”. For `CC1C(=O)C23CCC1C[C@@]21O[C@H]2C(C)(C)C=CC(=O)[C@@]23COC1=O` (stereo not given in full), the Potency was “inactive”. For `C=C(C)CC[C@H](Cc1c(O)cc(O)c2c1O[C@H](c1ccc(O)cc1O)CC2=O)C(=C)C`, the Potency was “inactive”. With `CN1C(=O)C2C(N=CN2C)N(C)C1=O` (stereo not given) the Potency was “inactive”. With `C[C@H]1C[C@@H]([C@@H]2CC[C@]34O[C@H](CC[C@@]35C[C@H](C)C(=O)O5)CN24)OC1=O` the Potency was “inactive”. For `CC(=O)NC[C@@H]1O[C@H](CC/C=C(C)/C(C)=C/C=O)[C@H](C)C[C@H]1O`, the Potency was “inactive”. With `C[C@@H]1C(=O)[C@]23CC[C@H]1C[C@]21O[C@H]2C(C)(C)C=CC(=O)[C@@]23COC1=O` the Potency was “inactive”. With `COc1cc(/C=C/C(=O)O)ccc1O` the Potency was “inactive”. In the case of `O=C1C[C@@H](c2ccc(O)c(-c3c(O)cc(O)c4c3O[C@H](c3ccc(O)cc3)CC4=O)c2)Oc2cc(O)cc(O)c21`, the Potency is reported as “inactive”. With `O=Cc1ccc2n1C[C@@]1(C[C@H](O)[C@H](O)CO1)OC2` the Potency was “inactive”. For `C[C@@]12CCC[C@@](C)(C(=O)O)[C@H]1C[C@@H](O)[C@]13C[C@H]4C[C@H](O[C@@]4(C)C1)[C@@H]23`, the Potency was “inactive”. With `CC(=O)O[C@H]1CC[C@@]2(C)C(CC[C@]3(C)C2CC=C2C4CC(C)(C)CC[C@]4(C)CC[C@]23C)C1(C)C` (stereo not given in full) the Potency was “inactive”. With `CC1(C)CC[C@]2(C(=O)O)CC[C@]3(C)C(=CC[C@@H]4[C@@]5(C)C[C@@H](O)[C@H](O)C(C)(C)[C@@H]5CC[C@]43C)[C@@H]2C1` the Potency was “inactive”. For `CN1CC[C@]2(c3cccc4c3N[C@@H]3N(C)CC[C@]43[C@@]34CCN(C)[C@@H]3Nc3c([C@]56CCN(C)[C@H]5Nc5ccccc56)cccc34)c3ccccc3N[C@H]12`, the Potency was “inactive”. In the case of `O=C1c2c(O)cc(O)cc2O[C@@H](c2ccc(O)cc2)[C@@H]1c1c(O)cc(O)c2c(=O)cc(-c3ccc(O)c(O)c3)oc12`, the Potency is reported as “inactive”. With `C[C@@H]1C[C@H]2C[C@]3(CCCCN3C)[C@@H]3C[C@H]2[C@H](C1)N(C)C3` the Potency was “inactive”. With `C=C1C[C@@]23C=CC(=O)[C@@](C)(CCC(=O)Nc4c(O)ccc(C(=O)O)c4O)C2C[C@@H]1CC3O` (stereo not given in full) the Potency was “inactive”. With `O=C(O)[C@@]12CO[C@@]3(O)C4CCN(CC[C@H]31)[C@H]4c1c2[nH]c2ccccc12` the Potency was “inactive”. In the case of `CS/C=C/C(N)=O`, the Potency is reported as “inactive”. For `CCCCCCCCCC(=O)[C@@H]1C(=O)N[C@@H](CC(C)C)C(=O)N[C@H](C)C(=O)N2CCC[C@H]2C(=O)N[C@@H](C(C)C)C(=O)N[C@H]2CS[C@H]1CNC2=O` (cyclo(L[dA]PV[X1])), the Potency was “inactive”. For `C=C1[C@H]2CC[C@@]3(C=CC(=O)[C@@](C)(CCC(=O)Nc4c(O)ccc(C(=O)O)c4O)C3C2)[C@H]1O` (stereo not given in full), the Potency was “inactive”. For `O=Cc1ccc2n1C[C@@]1(C[C@H](O)[C@@H](CO)O1)OC2`, the Potency was “inactive”. With `O=c1cc(-c2ccc(O)c(O[C@@H]3O[C@H](CO)[C@@H](O)[C@H](O)[C@H]3O)c2)oc2cc(O[C@@H]3O[C@H](CO)[C@@H](O)[C@H](O)[C@H]3O)cc(O)c12` the Potency was “inactive”. With `CCCCCC[C@H](CCCCC[C@@H](O)C(N)=O)OC(=O)[C@@H]1CC=CN1C(=O)c1ccccc1O` the Potency was “inactive”. For `CO[C@@H]1[C@H](O)[C@@H](C)O[C@@H](OC[C@@H]2C(C)OC(=O)/C=C/[C@H](C)C(O[C@@H]3O[C@H](C)CC4(OC(=O)O[C@@H]4C)C3O)[C@@H](C)CC(C)C(=O)CC[C@H]3OC23)[C@@H]1OC` (stereo not given in full), the Potency was “inactive”. In the case of `CCCCCCC[C@@H](C/C=C/CCC(=O)NCCc1c[nH]c2ccccc12)OC`, the Potency is reported as “inactive”. In the case of `CNc1ccc(Cl)cc1C(=O)OC[C@]1(C)[C@H]2CC[C@]3(C)[C@@H](C[C@@H](OC)[C@H](C)[C@H]3C3=C(O)C(=O)OC3O)[C@]2(C)CC[C@H]1O` (stereo not given in full), the Potency is reported as “inactive”. In the case of `C=C[C@]1(C)CC[C@@H]([C@H](C)C(=O)/C=C/C(C)C)O1`, the Potency is reported as “inactive”. With `COc1cc(O)c2c3c(c(O)cc(C)c13)C(=O)OC2` the Potency was 21.5 µM (active). For `Oc1ccc(C2c3c(O)cc(O)cc3[C@@H]3C(c4ccc(O)cc4)c4c(O)cc(O)cc4[C@H]23)cc1` (stereo not given in full), the Potency was “inactive”.
